# Screens as filed in PubChem BioAssay.
# The full list was thinned out, with hits kept by preference.
# TbPYK inhibitor: qHTS of Trypanosoma Brucei Inhibitors. pyruvate kinase (Trypanosoma brucei), Q57TT1. TbPYK enzyme, Kinase-Glo Plus ATP luminescence, 45 min. Potency, µM (titrated, usually from 76.8 µM), most hits filed as inhibitors. 0.12% of 410,000 active; further: nearly all actives have a fitted effect of over 50% in size
#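 Screened from lowest to highest concentration, compounds were pinned into TbPYK/substrate mixtures, and ADP (130 uM final) was added. Plates sat at room temperature for 45 min prior to Kinase-Glo Plus detection by luminescence.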
# LmPK inhibitor: qHTS Assay for Inhibitors of Leishmania Mexicana Pyruvate Kinase (LmPK) | 0.37% of 290,000 active | Potency, µM (highest dose often 57.5 µM), most hits filed as inhibitors | purified LmPK, Kinase-Glo ATP luminescence, 1 h | AID 1721, 2009
#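 Purified LmPK (0.1 nM) converted ADP (0.1 mM) to ATP with PEP (0.5 mM) in imidazole buffer pH 7.2 with KCl and MgCl2, 1 h at room temperature. ATP was read by Kinase-Glo luminescence; data normalized to uninhibited and no-enzyme controls.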
# CHX counter: Cycloheximide Counterscreen for Small Molecule Inhibitors of Shiga Toxin | cell reporter, cycloheximide protein synthesis inhibition counterscreen | max response, % | 12% of 300,000 active; in the data active means max response mostly above about 13%, no sharp cut-off; inactive means mostly below about 14%; further: read at 38.3 µM for the half of the compounds with a filed dose
# Shiga toxin inh: A qHTS for Small Molecule Inhibitors of Shiga Toxin; Vero cells, Shiga toxin protein synthesis inhibition reporter; inhibition, % at 38.7 µM; 9.2% of 290,000 active; in the data active means inhibition mostly above about 28%, no sharp cut-off; inactive means mostly below about 43%
# Giardia FBPA inh: qHTS Assay for Inhibitors of Fructose-1,6-bisphosphate Aldolase from Giardia Lamblia; purified Giardia FBPA; Potency, µM (top dose mostly 59.6 µM), usual class: inhibitors; 0.71% of 290,000 active; further: nearly all actives have a fitted effect of over 55% in size
# Target sequence (A8B2U2 whole entry, looked up): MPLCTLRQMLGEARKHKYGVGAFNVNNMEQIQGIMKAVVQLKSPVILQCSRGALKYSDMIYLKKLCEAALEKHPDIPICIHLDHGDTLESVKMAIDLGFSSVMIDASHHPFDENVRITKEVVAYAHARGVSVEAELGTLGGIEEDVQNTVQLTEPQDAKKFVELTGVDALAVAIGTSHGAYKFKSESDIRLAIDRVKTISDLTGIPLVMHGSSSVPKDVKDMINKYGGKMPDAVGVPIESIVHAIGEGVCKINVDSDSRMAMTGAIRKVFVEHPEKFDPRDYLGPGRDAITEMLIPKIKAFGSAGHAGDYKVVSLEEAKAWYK
#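 Giardia FBPA (40 nM reagent) was preincubated 10 min at RT with compound (up to 57.5 uM final), then substrate plus GAPDH/TPI/NAD/arsenate coupling system with diaphorase/resazurin was added; resorufin fluorescence (525/598 nm) was read after 20 min.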
# Sm TGR block: qHTS Assay for the Inhibitors of Schistosoma Mansoni Peroxiredoxins; Schistosoma mansoni thioredoxin glutathione reductase (TGR), Q962Y6; purified TGR, DTNB reduction, TNB absorbance 405 nm; Potency, µM (top dose mostly 114 µM), most hits filed as inhibitors; 3% of 360,000 active; further: nearly all actives have a fitted effect of over 60% in size
#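 Kinetic colorimetric format: TGR-catalysed, NADPH-driven DTNB reduction monitored via TNB absorbance. Enzyme dispensed at 20 nM; compound exposure 15 min at room temperature before reaction start.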
# A number is an active result; 0 = inactive; ? = inconclusive; - = no result given; [ ] = another dose, or the depositor's remark. Unless noted, the call rests on the fitted dose curve; in most records, active means well fitted curve in the direction sought with a large enough effect; inconclusive means small, poorly fitted or top-dose-only effect, or another doubt; inactive means no such curve, though single readings can be large; an effect the other way counts as inactive or inconclusive.
SMILES,TbPYK inhibitor,LmPK inhibitor,CHX counter,Shiga toxin inh,Giardia FBPA inh,Sm TGR block
Cc1ccc(C(=O)NC(=S)Nc2cccc3nsnc23)cc1,?,0,0,0,?,?
O=C1CSC(=S)N1c1ccc(F)cc1,-,0,0,0,0,0
Oc1cc(O)c2c(c1)O[C@H](c1ccc(O)c(O)c1)[C@@H](O)C2,0,0,0,0,0,0
COc1ccc(-c2nc3ccccc3[nH]2)cc1,?,13µM,25,0,0,0
CCOc1ccc(N=C(/C(C(=O)C(=O)N2CCOCC2)=C(\O)c2ccccc2)c2ccccc2)cc1,0,0,53.0,61.9,0,0
C(=N\N1CCOCC1)/c1cn(-c2ccccc2)nc1-c1ccccc1,0,0,21.9,0,0,0
O=C(CN(C(=O)Cn1nnc(-c2cccs2)n1)c1ccc2c(c1)OCCO2)NC1CCCCC1,0,0,32.1,56.2,0,0
CC1CCCN(C(=O)CCc2nnc(-c3ccc4c(c3)OCO4)o2)C1 (stereo not drawn),0,0,37,101,-,0
COC(=O)c1sccc1-c1ccc(C(=O)Nc2ccccc2)o1,0,0,78.0,74.9,0,0
CS(=O)(=O)N1CCc2cc(-c3csc(NC(=O)C(c4ccccc4)c4ccccc4)n3)ccc21,0,0,0,0,0,0
CCC(C(=O)NCCc1ccc(Cl)cc1)n1ccc2cc(S(=O)(=O)N3CCCCC3)ccc21 (stereo not drawn),0,-,-,-,-,0
Cc1c(-c2cc(Br)ccc2O)nc2cc3c(cc2c1C)OCO3,0,0,37.9,47.4,0,0
CCOc1nc(-c2ccccc2)ccc1-c1noc(COC)n1,0,0,0,0,0,0
CCOC(=O)/C(C#N)=C\c1cc(C)n(-c2ccccc2)c1C,0,0,55.1,82.1,0,0
O=C(Nc1scc(-c2ccccc2)c1C(=O)O)c1ccccc1F,0,0,22,0,0,0
Cc1ccc(-n2c(CC#N)n[nH]c2=S)c(C)c1,?,?,0,0,?,0
Nc1ccc(Cc2nc3c(ccc4ccccc43)[nH]2)cc1,0,0,45.8,97.0,0,0
CCN(CC)c1ccc(CNCc2cccs2)cc1,0,0,20,0,0,0
Cc1cc(-c2n[nH]c(=S)n2/N=C/C(Cl)=C/c2ccccc2)n[nH]1,?,0,39,38,0,0
Cc1c(Cl)cccc1NC(=O)CSc1ncccc1C(=O)Oc1ccccc1Cl,0,-,-,-,-,0
CCCOc1ccc2cc(-c3ccccn3)c(=O)oc2c1,?,10µM,38.8,0,0,0
COc1ccc(C(=O)CCC(=O)Nc2cccc(Cl)c2)cc1,0,0,0,0,0,0
O=C(O)c1cccc(-c2nc3ccccc3[nH]2)c1,0,0,27,32,0,0
CC(=O)c1ccc(OCc2cc(C(=O)N3CC4C[C@@H]5CC3C[C@H](C4)C5)no2)cc1,0,0,47,84,-,0
O=C(Nc1ccc(N2CCOCC2)cc1)c1ccc2nc(-c3ccco3)c(-c3ccco3)nc2c1,0,0,0,0,0,?
SMILES,TbPYK inhibitor,LmPK inhibitor,CHX counter,Shiga toxin inh,Giardia FBPA inh,Sm TGR block
CC(C)(C)n1ncc2c(=O)n(CC(=O)N3CCCc4ccccc43)cnc21,0,0,0,0,0,?
Cc1ccc(CN2C(=O)CC(Nc3ccc(N4CCOCC4)cc3)C2=O)cc1 (stereo not drawn),0,0,0,0,0,40µM
O=C(c1cccc(F)c1)N1CCN(S(=O)(=O)Cc2ccccc2)CC1,0,0,0,0,0,0
COc1ccccc1/C=N/N1C(=O)C2C3C=CC(CC3)C2C1=O (stereo not drawn),0,0,0,0,0,0
CCOc1cc(/C=N/Nc2nncc(-c3ccccc3)n2)ccc1O,0,0,0,0,0,0
CCOCC(O)CSCc1ccc(Cl)cc1 (stereo not drawn),-,0,0,0,0,10µM
Nc1nonc1OCCc1ccccc1,0,0,12,0,0,0
CCC(=O)O[C@@H](OP(=O)(CCCCc1ccccc1)CC(=O)N1C[C@H](C2CCCCC2)C[C@H]1C(=O)O)C(C)C (stereo partly drawn),0,-,-,-,-,-
CC(C)=NOC[C@@H](O)COCc1ccco1,-,-,-,-,0[12.9 µM],-
O=C(Nc1cccc(C(F)(F)F)c1)c1cccc(C(=O)Nc2cccc(C(F)(F)F)c2)c1,0,-,-,-,-,0
